This note sets out measurements from PubChem BioAssay (EPA / NIEHS).

Broadly, the AC50 is the concentration giving half of the maximal activity seen.

Molecules are shown by their SMILES. More than one record can exist for a structure, and the calls need not agree. The source made the active and inactive calls. How the source made its calls: active means hit-call score of the fitted dose curve at least 0.9, where 1 is the maximum; inactive means score below 0.9.

Read-out in the assay: Thrombomodulin, THBD (gene 7056)
The experiment in a line: BSK_3C_Thrombomodulin: BioMAP Diversity Plus: 3C Assay for Thrombomodulin Biomarker Activity (AID 2283029). The note with it: primary human endothelial cells (HUVEC); actives raise or lower the signal. How it is done:
BSK_3C is a cell-based, multiplexed-readout assay that uses umbilical vein endothelium, a human vascular primary cell, with measurements taken at 24 hours after chemical dosing in a 96-well plate.BSK_3C_Thrombomodulin is an assay component measured in the BSK_3C assay. It measures Thrombomodulin antibody related to regulation of gene expression using ELISA technology.Data from the assay component BSK_3C_Thrombomodulin was analyzed into 1 assay endpoint. This assay endpoint, BSK_3C_Thrombomodulin, was analyzed with bidirectional fitting relative to DMSO as the negative control and baseline of activity. Using a type of binding reporter, gain or loss-of-signal activity can be used to understand changes in the signaling as they relate to the gene THBD. Furthermore, this assay endpoint can be referred to as a primary readout, because this assay has produced multiple assay endpoints where this one serves a signaling function. To generalize the intended target to other relatable targets, this assay endpoint is annotated to the gpcr intended target family, where the subfamily is rhodopsin-like receptor.
The levels of cell surface (or secreted, indicated by the prefix "s") biomarker endpoints were measured by ELISA. Overt cytotoxicity to cells in confluent adherent cultures (all systems other than the BT system) was assessed by measuring total protein levels using sulforhodamine B (SRB) staining in parallel cultures at the time of biomarker measurements, indicated as SRB endpoints. For proliferation assays for adherent cell types, individual cell types are cultured at sub-confluence and relative cell numbers quantified by SRB staining at time points optimized for each system (48 h: 3C and CASM3C systems; 72 h: BT and HDF3CGF systems; 96 h: SAg system). SRB was performed by staining cells with 0.1% SRB after fixation with 10% TCA and reading wells at 560 nm.Viability and proliferation of PBMC (T cells) was quantified by Alamar Blue reduction for the SAg and BT systems. For PBMC viability (referred to as PBMC Cytotoxicity within the assay endpoint names), cells were plated (75,000/well in a 96-well plate) and then chemical samples added for 1 h before addition of activators, SEB and TSST-1 (20 ng/mL final concentration each). Cells were incubated for 90 h. Then, Alamar Blue (20 uL/well) (Invitrogen, Cat DAL1100) was added for 6 h, and the plates were read with a fluorescence microplate reader at 546/580 nm (excitation/emission). For PBMC proliferation, cells were plated and activated as above but incubated for only 16 h prior to addition of Alamar Blue. Plates were read after 6 h.
Regarding `O=C(O)c1ccccc1`, the outcome was inactive.
On the same count and under the same terms, the entry for `COC(=O)c1ccc(I)cc1S(=O)(=O)NC(=O)Nc1nc(C)nc(OC)n1` is “inactive”.
In the case of `COC(=O)c1ccccc1C(=O)O`, the outcome was inactive.
The same measure, in the same setting: the entry for `CCCN(CCC)C(=O)SCC` is “inactive”; for `c1ccc2[nH]c(-c3cscn3)nc2c1` it is “inactive”.
As for `COc1nc(C)nc(NC(=O)NS(=O)(=O)c2ccccc2OCCCl)n1`, the outcome was inactive.
On the same count and under the same terms, next, `CC1(C)C(C=C(Cl)Cl)C1C(=O)OCc1cccc(Oc2ccccc2)c1` (stereo not given): “inactive”; `CCC(O)=C1C(=O)CC(C(=O)O)CC1=O` (stereo not given): “inactive”.
For `Oc1ccc(C(c2ccc(O)cc2)C(Cl)(Cl)Cl)cc1`, the AC50 is 6.1 µM (active).
On the same count and under the same terms, next, `O=C(Nc1ccc([N+](=O)[O-])cc1Cl)c1cc(Cl)ccc1O`: 0.148 µM (active).
In the case of `N#CSCSc1nc2ccccc2s1`, the half-maximal activity concentration (AC50) was 35.8 µM (active) and the result was inactive.
For `CC(=O)S[C@@H]1CC2=CC(=O)CC[C@]2(C)[C@H]2CC[C@@]3(C)[C@@H](CC[C@@]34CCC(=O)O4)[C@H]12`, the result was inactive.
Still for that read-out and setting: next, `CCOC(=O)c1ccc(O)cc1`: “inactive”; `COC(=O)c1c(Cl)nn(C)c1S(=O)(=O)NC(=O)Nc1nc(OC)cc(OC)n1`: “inactive”; `CCCCC(CC)COC(=O)c1ccccc1C(=O)O` (stereo not given): “inactive”.
Same read-out and setting: next, `COC(=O)c1ccc(CNS(C)(=O)=O)cc1S(=O)(=O)NC(=O)Nc1nc(OC)cc(OC)n1`: “inactive”; `CCCOC(=O)NCCCN(C)C`: “inactive”; `C[C@]12CC[C@@H]3c4ccc(O)cc4C[C@@H](CCCCCCCCCS(=O)CCCC(F)(F)C(F)(F)F)[C@H]3[C@@H]1CC[C@@H]2O` (stereo not given in full): “inactive”.
Regarding `O=C(c1ccccc1)C1CCCCC1`, the outcome was inactive.
Same read-out and setting: the entry for `CC(C)(c1ccc(O)cc1)c1ccc(O)cc1` is “inactive”; for `CCCCOC(=O)C(C)Oc1ccc(Oc2ccc(C(F)(F)F)cn2)cc1` (stereo not given) it is “inactive”.
The same measure, in the same setting: next, `CCOC(=O)C(C)Oc1ccc(Oc2nc3ccc(Cl)cc3o2)cc1` (stereo not given): “inactive”.
For the compound `CC(C)CCCCCCc1ccc(O)cc1`, the AC50 was 20 µM (active).
As to `C=CCOC(Cn1ccnc1)c1ccc(Cl)cc1Cl` (stereo not given), the result was inactive.
On the same count and under the same terms, the entry for `C[C@]12C[C@H](O)[C@H]3[C@@H](CCC4=CC(=O)CC[C@@]43C)[C@@H]1CC[C@@H]2C(=O)CO` is “inactive”; for `COCCO` it is “inactive”.
On the same count and under the same terms, the entry for `CCOC(=O)C(C)Oc1ccc(Oc2cnc3cc(Cl)ccc3n2)cc1` (stereo not given) is “inactive”; for `CCN(Cc1c(F)cccc1Cl)c1c([N+](=O)[O-])cc(C(F)(F)F)cc1[N+](=O)[O-]` it is “inactive”; for `CCC(C)OC(=O)N1CCCCC1CCO` (stereo not given) it is “inactive”.
For `CSC(=O)c1cccc2nnsc12`, the result was inactive.
On the same count and under the same terms, next, `COc1c(Cl)ccc(Cl)c1C(=O)O`: “inactive”.
Same read-out and setting: next, `CCCCOCCOCCOCc1cc2c(cc1CCC)OCO2`: “inactive”.
Turning to `COC(=O)CSc1cc(N=c2sc(=O)n3n2CCCC3)c(F)cc1Cl`, the AC50 is 1.21 µM (active).
Consider `O=C(O)C1(C(=O)Nc2ccc(Cl)cc2Cl)CC1`, for which the result was inactive.
`CCCN(CCC)c1c([N+](=O)[O-])cc(C(F)(F)F)c(N)c1[N+](=O)[O-]`: the AC50 was 2.15 µM (active).
On to `CCNc1nc(N)nc(Cl)n1`, for which the result was inactive.
With `Cc1nn(C)c(Oc2ccccc2)c1C=NOCc1ccc(C(=O)OC(C)(C)C)cc1`, the AC50 was 5.41 µM (active).
Regarding `CCCCC(CC)CN1C(=O)C2C3C=CC(C3)C2C1=O` (stereo not given), the result was inactive.
For `CCCCCCC(C)OC(=O)COc1nc(F)c(Cl)c(N)c1Cl` (stereo not given), the result was inactive.
